Compounds with a hit are over-represented: about 10% of the library has one in this group of screens.
NIH3T3 tox – NIH 3T3 cell cytotoxicity | NIH 3T3 viability, CellTiter-Glo ATP luminescence, 48-72 h | Potency, µM (series often up to 96.7 µM), hits mostly inhibitors | actives 4.3% (n = 94,000) | AID 1345082; further: nearly all actives have a fitted effect of over 55% in size
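Viability of NIH 3T3 cells after 48 or 72 hr compound treatment at 37 °C was assessed by CellTiter-Glo, with luminescence imaged following a 10 min room-temperature step.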
HEK cytotox – HEK 293 cell cytotoxicity. Potency, µM (series often up to 115 µM), usual class: inhibitors. HEK 293 viability, ATP luminescence (CellTiter-Glo), 48-72 h. actives 6.6% (n = 94,000). AID 1345083; further: nearly all actives have a fitted effect of over 60% in size
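CellTiter-Glo luminescence (cellular ATP) was read after 48 or 72 hr of compound exposure at 37 degree Celsius. Cells were HEK 293 plated at 250 cells/well.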
GPT2 inhibitor – blocks human glutamate pyruvate transaminase 2; Potency, µM (highest dose often 57.7 µM), hits mostly inhibitors; Recombinant GPT2, coupled pyruvate oxidase/HRP Amplex Red fluorescence; AID 1671188; actives 0.25% (n = 100,000); further: nearly all actives have a fitted effect of over 60% in size
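Fluorescence of coupled pyruvate oxidase/HRP/Amplex Red system (50uM Amplex, 30 min, dark) reports pyruvate formed by GPT2. Enzyme reaction: 10ng/uL GPT2, 2mM L-alanine, 250uM a-KG, 30 min room temperature, pH 7.5; 50uM AOA control.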
FLuc inh – Photinus pyralis luciferase inhibition; P08659; purified P. pyralis luciferase, luminescence, biochemical; Potency, µM (series often up to 115 µM), actives largely listed as inhibitors; actives 2.5% (n = 76,000); AID 1347043; further: nearly all actives have a fitted effect of over 65% in size
Target sequence (P08659 whole entry, looked up): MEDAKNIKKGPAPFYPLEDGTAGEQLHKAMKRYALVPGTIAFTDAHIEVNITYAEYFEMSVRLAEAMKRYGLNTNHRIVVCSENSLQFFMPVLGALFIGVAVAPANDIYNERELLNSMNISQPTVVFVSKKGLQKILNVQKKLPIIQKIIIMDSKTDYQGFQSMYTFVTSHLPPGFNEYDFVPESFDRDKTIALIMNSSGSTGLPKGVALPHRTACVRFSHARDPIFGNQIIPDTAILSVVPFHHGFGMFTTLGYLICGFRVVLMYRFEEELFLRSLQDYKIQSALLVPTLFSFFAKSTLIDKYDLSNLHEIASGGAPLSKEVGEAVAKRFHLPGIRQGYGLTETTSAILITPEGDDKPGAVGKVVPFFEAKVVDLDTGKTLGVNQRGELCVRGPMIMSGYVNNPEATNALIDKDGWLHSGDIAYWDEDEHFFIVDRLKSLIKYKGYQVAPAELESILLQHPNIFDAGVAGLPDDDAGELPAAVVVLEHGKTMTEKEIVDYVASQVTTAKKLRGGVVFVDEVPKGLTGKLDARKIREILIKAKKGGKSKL
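Cell-free enzyme assay, 10nM P. pyralis luciferase, luciferin and ATP each at 10uM. Inhibition profiled over a 6-point titration, read as luminescence.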
hNpr1 antagonist – blocks ANP-stimulated signaling of human Npr1 receptor; P16066; HEK293 hNpr1 GloSensor cGMP, ANP-stimulated luminescence; Potency, µM (series often up to 46.3 µM), most hits filed as inhibitors; actives 1.6% (n = 76,000); AID 1347048; calls by dose curve; further: nearly all actives have a fitted effect of over 60% in size
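HEK293 cells stably expressing human Npr1 and cGMP GloSensor pGS-40F, loaded 2 h with 2% GloSensor reagent, given compound 30 min at room temperature. Luminescence read before and 20 min after 0.1 nM hNppA.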
Hits are given with their value; 0 = inactive; ? = inconclusive; - = no result given. Unless noted, the call rests on the fitted dose curve; in most records, active means well fitted curve in the direction sought with a large enough effect; inconclusive means small, poorly fitted or top-dose-only effect, or another doubt; inactive means no such curve, though single readings can be large; an effect the other way counts as inactive or inconclusive.

SMILES | NIH3T3 tox | HEK cytotox | GPT2 inhibitor | FLuc inh | hNpr1 antagonist
COc1ccc(-c2cc([C@H]3CN4CC[C@H]3C[C@@H]4CNC(=O)Nc3cccc4ccccc34)n(C)n2)cc1OC | ? | 45µM | 0 | 0 | 0
COc1ccccc1CN[C@H]1C2CCN(CC2)[C@H]1C(c1ccccc1)c1ccccc1 | - | - | 0 | - | -
COc1cc2c(cc1OCc1ccccc1)N(C(=O)c1ccccc1OC)CC21CCN(C)CC1 | 28µM | 79µM | 0 | 0 | 0
C#C[C@H]1CN2CC[C@H]1C[C@@H]2COC(=O)Nc1ccc(C(C)(C)C)cc1 | 79µM | ? | 0 | 0 | 0
COc1ccc(-c2cc([C@H]3CN4CC[C@H]3C[C@@H]4CNC(=O)c3cccs3)nc(C)n2)cc1OC | ? | ? | 0 | 0 | 0
CCOC(=O)[C@H]1CN(C(=O)CC(C)(C)C)[C@]2(C)C(=O)N(CC3CC3)c3ccccc3[C@H]12 | ? | ? | 0 | - | -
O=C1NC[C@H]2CN(C3CCOCC3)CCN12 | 0 | 0 | 0 | 0 | 0
CSc1cccc(NC(=O)NC[C@H]2C[C@@H]3CCN2C[C@@H]3CN2CCSCC2)c1 | 100µM | ? | 0 | 0 | 0
Cc1ccsc1C(=O)N1[C@H]2CC[C@@H]1c1cnc(-c3ccccc3)nc1C2 | ? | 10µM | 0 | - | -
CN(C)c1ccc(C(=O)NC[C@H]2C[C@@H]3CCN2C[C@@H]3CN2CCc3ccccc3C2)cc1 | 32µM | 89µM | 0 | 0 | 0
CCN(CC)C[C@H]1CN2CC[C@H]1C[C@@H]2CNC(=O)Nc1cccc(SC)c1 | 40µM | 50µM | 0 | 0 | 0
CC(=O)NCCNC(=O)[C@H]1CN2CCC1C[C@@H]2Cn1cc(CSc2ccccc2)nn1 (some centres undefined) | 0 | 0 | 0 | 0 | 0
CCC1CC2CN3CCc4c([nH]c5ccccc45)C(C(=O)OC)(C2)C13 (centres undefined) | - | - | 0 | - | -
COc1cc2c(cc1OCC1CC1)NC(=O)C21CCN(Cc2cccc(O)c2)CC1 | ? | 89µM | 0 | ? | 0
COc1cc2c(cc1-c1cnn(C)c1)NC(=O)C21CCN(C(C)=O)CC1 | 32µM | 0 | 0 | 0 | 0
COc1cc2c(cc1OC1CCCC1)NC(=O)C21CCN(C(=O)C(C)C)CC1 | 0 | ? | 0 | 0 | 0
Cc1ccnc(N2CC3CCC(C2)N3CC(F)(F)F)c1[N+](=O)[O-] | 0 | ? | 0 | - | -
Cc1cccc(NC(=O)NC2N=C(c3ccccc3)c3ccccc3N(CC(=O)c3ccccc3C)C2=O)c1 (centres undefined) | - | - | 0 | - | -
COc1cc2c(cc1Oc1ccccc1)NC(=O)C21CCN(c2ncc(F)cn2)CC1 | ? | 89µM | 0 | 0 | 0
O=C(Nc1ccccc1F)N1[C@H]2CC[C@@H]1c1cncnc1C2 | 0 | 0 | 0 | 0 | 0
CC(=O)Nc1ccc(S(=O)(=O)NC[C@H]2C[C@@H]3CCN2C[C@@H]3c2cc(-c3ccc(N(C)C)cc3)nc(C)n2)cc1 | 25µM | 22µM | 0 | ? | 0
O=C(Nc1ccc2n(c1=O)C[C@H]1C[C@@H]2CN(Cc2ccc(F)cc2)C1)c1cccs1 | ? | 25µM | ? | ? | ?
COc1cccc(CC(=O)N2CCC3(CC2)NCc2ccccc2-n2ccnc23)c1 | ? | 0 | 0 | 0 | 0
Cc1nc(-c2ccccc2Br)cc([C@H]2CN3CC[C@H]2C[C@@H]3CNC(=O)c2cccs2)n1 | ? | 79µM | 0 | 0 | 0
N#Cc1cccc(NC(=O)NC[C@H]2C[C@@H]3CCN2C[C@@H]3CN2CCSCC2)c1 | ? | ? | 0 | 0 | 0
SMILES | NIH3T3 tox | HEK cytotox | GPT2 inhibitor | FLuc inh | hNpr1 antagonist
COc1cc2c(cc1OC1CCCC1)NC(=O)C21CCN(c2ccnc(C)n2)CC1 | 79µM | ? | 0 | 0 | 0
CC[C@H]1CN2CC[C@H]1C[C@@H]2CNC(=O)Nc1cccc(C#N)c1 | 0 | ? | 0 | 0 | 0
CSc1cccc(NC(=O)NC[C@H]2C[C@@H]3CCN2C[C@@H]3CN(C)c2ccccc2)c1 | 32µM | 25µM | 0 | ? | 0
C=C[C@H]1CN2CC[C@H]1C[C@@H]2CNC(=O)Nc1cccc(C(F)(F)F)c1 | ? | 100µM | 0 | 0 | 0
COc1cc2c(cc1OCc1ccccc1)N(C(=O)c1ccnn1C)CC21CCN(C)CC1 | ? | ? | 0 | 0 | 0
CS[C@]1(CO)C(=O)N2[C@H]3C(=CC=C[C@@H]3O)C[C@@]2(SC)C(=O)N1C | - | - | 0 | - | -
CS(=O)(=O)N1C[C@@H]2C[C@H](C1)c1ccc(NC(=O)c3ccncc3)c(=O)n1C2 | ? | 0 | 0 | 0 | 0
O=C(c1ccsc1)N1[C@H]2CC[C@@H]1c1cnc(-c3ccccc3)nc1C2 | 0 | 0 | 0 | 0 | ?
COc1cc2c(cc1OCc1ccccc1)NC(=O)C21CCN(Cc2cccc(O)c2)CC1 | 22µM | 35µM | 0 | ? | 0
COc1cc2c(cc1OCc1ccccc1)N(C(=O)COc1ccccc1C(N)=O)CC21CCN(C)CC1 | 22µM | 40µM | 0 | 0 | 0
Cc1nc(C)c(C(=O)N2[C@H]3CC[C@@H]2c2cnc(-c4ccc(F)cc4)nc2C3)s1 | 0 | ? | 0 | ? | 16µM
CN1CCc2c([nH]c3ccccc23)C12CCNCC2 | ? | 89µM | 0 | 0 | 0
CN(Cc1ccccc1)C[C@H]1CN2CC[C@H]1C[C@@H]2CNC(=O)c1ccc(N(C)C)cc1 | ? | ? | 0 | 0 | 0
c1nc(N2CCOCC2)ncc1CN1CC[C@H]2CNC[C@H]21 | 0 | 0 | 0 | 0 | 0
O=C(Nc1ccccc1)Nc1ccc2n(c1=O)C[C@H]1C[C@@H]2CN(C(=O)c2cccs2)C1 | ? | ? | 0 | 5.6µM | 0
CCNC(=O)Nc1ccc(OCC(=O)N2CCN(CC(C)C)CC2)nc1 | 0 | 0 | 0 | 0 | 0
COc1cc2c(cc1Oc1ccccc1)NC(=O)C21CCN(C(=O)c2ccnn2C)CC1 | ? | 71µM | 0 | 0 | ?
COc1cc2c(cc1Oc1ccccc1)NC(=O)C21CCN(C(=O)c2cccc(O)c2)CC1 | ? | 45µM | ? | 0 | 0
Cc1nc(-c2cccs2)cc([C@H]2CN3CC[C@H]2C[C@@H]3CNC(=O)Nc2cccc(C(F)(F)F)c2)n1 | 25µM | 25µM | 0 | 0 | 0
Cc1nc(-c2ccccc2Br)cc([C@H]2CN3CC[C@H]2C[C@@H]3CNC(=O)NC(C)C)n1 | ? | 79µM | 0 | 0 | 0
COc1ccc(-c2cc([C@H]3CN4CC[C@H]3C[C@@H]4CNC(=O)NC3CCCCC3)n(C)n2)cc1 | 89µM | ? | 0 | 0 | 0
